From paper PMC8384837, “Expanding the binding specificity for RNA recognition by a PUF domain” come the findings set out here.

What all share (experiment): yeast three-hybrid, YBZ-1, SC-Leu-His + 0.5 mM 3-AT, 4 days
Conditions in all cases: tags: N-Gal4 AD-HA kept; label: inside an RPR1-promoter hybrid RNA with tandem MS2 sites; ssRNA

Test [1] deals with PUM1 PUF domain R7-RPM (Homo sapiens, UniProt Q14671 828-1176, S1079R;N1080P;E1083M). In short, it runs like this:
(§1)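 A centromeric plasmid in strain YBZ-1 co-expressed Pumilio-1 PUF domain libraries, randomized at the three base-contacting residues of each repeat, with matching RNA elements; the strain carries a LexA–MS2 coat fusion and a HIS3 reporter. After four days on SC-Leu (input) or SC-Leu-His + 0.5 mM 3-AT (selection), the repeat regions were PCR-amplified and Illumina-sequenced. The interaction score is the log change in variant frequency from input to selection, using log2 and a pseudocount of 1 where absent.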

Test [2] deals with PUM1 PUF domain R1-QRS (Homo sapiens, UniProt Q14671 828-1176, S863Q;Q867S). In short, it runs like this: as §1
Test [3] has as its target T1, PUM1 PUF domain R6-CFE (Homo sapiens, UniProt Q14671 828-1176, N1043C;Y1044F;Q1047E).
T1 sequence: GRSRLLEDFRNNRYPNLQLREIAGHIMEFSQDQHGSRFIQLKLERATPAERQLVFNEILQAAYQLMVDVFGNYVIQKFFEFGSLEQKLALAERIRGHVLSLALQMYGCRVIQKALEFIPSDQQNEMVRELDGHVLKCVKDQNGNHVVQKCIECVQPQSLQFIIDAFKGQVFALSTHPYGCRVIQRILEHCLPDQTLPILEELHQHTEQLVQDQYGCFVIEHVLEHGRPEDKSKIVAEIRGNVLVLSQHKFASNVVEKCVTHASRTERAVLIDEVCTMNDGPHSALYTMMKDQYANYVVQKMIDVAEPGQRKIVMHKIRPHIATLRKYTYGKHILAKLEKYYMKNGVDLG
Put shortly:
as §1

The target in test [4] is PUM1 PUF domain R5-RGR (Homo sapiens, UniProt Q14671 828-1176, C1007R;R1008G;Q1011R). Put shortly: as §1
In test [5] the target is PUM1 PUF domain R5-RMS (Homo sapiens, UniProt Q14671 828-1176, C1007R;R1008M;Q1011S). Put shortly: as §1
For test [6], the target named is PUM1 PUF domain R5-HFF (Homo sapiens, UniProt Q14671 828-1176, C1007H;R1008F;Q1011F). Put shortly: as §1
Test [7] concerns the target PUM1 PUF domain R5-QGC (Homo sapiens, UniProt Q14671 828-1176, C1007Q;R1008G;Q1011C). Put shortly: as §1
Test [8] concerns the target PUM1 PUF domain R4-SRV (Homo sapiens, UniProt Q14671 828-1176, N971S;H972R;Q975V). In short, it runs like this:
as §1

Test [9] addresses PUM1 PUF domain R4-FGA (Homo sapiens, UniProt Q14671 828-1176, N971F;H972G;Q975A). Put shortly:
as §1

For test [10], the target named is PUM1 PUF domain R4-NRA (Homo sapiens, UniProt Q14671 828-1176, H972R;Q975A). In short, it runs like this:
as §1

For test [11], the target named is PUM1 PUF domain R3-FRG (Homo sapiens, UniProt Q14671 828-1176, C935F;Q939G). In short, it runs like this: as §1
The target of test [12] is PUM1 PUF domain R3-IRV (Homo sapiens, UniProt Q14671 828-1176, C935I;Q939V). Put shortly:
as §1

Test [13] addresses PUM1 PUF domain R3-IWL (Homo sapiens, UniProt Q14671 828-1176, C935I;R936W;Q939L). In short, it runs like this: as §1
For test [14], the target named is PUM1 PUF domain R3-SSE (Homo sapiens, UniProt Q14671 828-1176, C935S;R936S;Q939E). In short, it runs like this:
as §1

For test [15], the target named is PUM1 PUF domain R5-LHV (Homo sapiens, UniProt Q14671 828-1176, C1007L;R1008H;Q1011V). Put shortly:
as §1

The target of test [16] is PUM1 PUF domain R5-KRR (Homo sapiens, UniProt Q14671 828-1176, C1007K;Q1011R). Put shortly: as §1
Test [17] concerns the target PUM1 PUF domain R8-RYG (Homo sapiens, UniProt Q14671 828-1176, N1122R;Q1126G). In short, it runs like this:
as §1

Test [18] deals with PUM1 PUF domain R4-GHP (Homo sapiens, UniProt Q14671 828-1176, N971G;Q975P). Put shortly: as §1
The target in test [19] is PUM1 PUF domain R5-PRC (Homo sapiens, UniProt Q14671 828-1176, C1007P;Q1011C). Put shortly:
as §1

For test [20], the target named is T2, PUM1 PUF domain R6-AFQ (Homo sapiens, UniProt Q14671 828-1176, N1043A;Y1044F).
T2 sequence: T1 sequence with C216A, E220Q
In short, it runs like this: as §1

Residue numbers refer to the chain shown, from its start.

As for “GGCUAGAACUAGUGGAUCCCCCGGCGCCCGGCGGCUCGAGCCCGGGUAAGUUUAAAUAGUCUGCAUGCCGCCGGGCGCCAUGCCUGCAGGUCGACUCUAGAAAACAUG”, in test [1], the binding signal was 3.18 log2 enrichment (interaction score).

Turning to “GGCUAGAACUAGUGGAUCCCCCGGCGCCCGGCGGCUCGAGCCCGGGUAAGUGUAAAUUGUCUGCAUGCCGCCGGGCGCCAUGCCUGCAGGUCGACUCUAGAAAACAUG”, the binding signal in [2] was 2.7 log2 enrichment (interaction score).

Consider “GGCUAGAACUAGUGGAUCCCCCGGCGCCCGGCGGCUCGAGCCCGGGUAAGUGGAAAUAGUCUGCAUGCCGCCGGGCGCCAUGCCUGCAGGUCGACUCUAGAAAACAUG”, for which, in [3], the binding signal was 2.88 log2 enrichment (interaction score).

“GGCUAGAACUAGUGGAUCCCCCGGCGCCCGGCGGCUCGAGCCCGGGUAAGUGUUAAUAGUCUGCAUGCCGCCGGGCGCCAUGCCUGCAGGUCGACUCUAGAAAACAUG”: the binding signal in [4] is 3.07 log2 enrichment (interaction score); in test [5], 2.79 log2 enrichment (interaction score); in test [6] it was 3.86 log2 enrichment (interaction score); in [7], 2.19 log2 enrichment (interaction score).

Turning to “GGCUAGAACUAGUGGAUCCCCCGGCGCCCGGCGGCUCGAGCCCGGGUAAGUGUAUAUAGUCUGCAUGCCGCCGGGCGCCAUGCCUGCAGGUCGACUCUAGAAAACAUG”, the figures for the binding signal in [8], in test [9] and in [10] were 1.19 log2 enrichment (interaction score), 2.95 log2 enrichment (interaction score) and 2.48 log2 enrichment (interaction score), respectively.

In the case of “GGCUAGAACUAGUGGAUCCCCCGGCGCCCGGCGGCUCGAGCCCGGGUAAGUGAAAAUAGUCUGCAUGCCGCCGGGCGCCAUGCCUGCAGGUCGACUCUAGAAAACAUG”, in [3], the binding signal was 6.12 log2 enrichment (interaction score).

For “GGCUAGAACUAGUGGAUCCCCCGGCGCCCGGCGGCUCGAGCCCGGGUAAGUGUAAGUAGUCUGCAUGCCGCCGGGCGCCAUGCCUGCAGGUCGACUCUAGAAAACAUG”, the binding signal in [11] is 5.59 log2 enrichment (interaction score); in test [12], 1.69 log2 enrichment (interaction score); in [13], 2.77 log2 enrichment (interaction score); in test [14], 6.26 log2 enrichment (interaction score).

As for “GGCUAGAACUAGUGGAUCCCCCGGCGCCCGGCGGCUCGAGCCCGGGUAAGUGUCAAUAGUCUGCAUGCCGCCGGGCGCCAUGCCUGCAGGUCGACUCUAGAAAACAUG”, the binding signal is 1.43 log2 enrichment (interaction score) in [15], 3.52 log2 enrichment (interaction score) in [4], 3.6 log2 enrichment (interaction score) in [16] and 3.6 log2 enrichment (interaction score) in test [5].

On to “GGCUAGAACUAGUGGAUCCCCCGGCGCCCGGCGGCUCGAGCCCGGGUAAGCGUAAAUAGUCUGCAUGCCGCCGGGCGCCAUGCCUGCAGGUCGACUCUAGAAAACAUG”, for which, in test [17], the binding signal is 5.66 log2 enrichment (interaction score).

Consider “GGCUAGAACUAGUGGAUCCCCCGGCGCCCGGCGGCUCGAGCCCGGGUAAGUGUACAUAGUCUGCAUGCCGCCGGGCGCCAUGCCUGCAGGUCGACUCUAGAAAACAUG”, for which the binding signal in test [8] is 0.98 log2 enrichment (interaction score); in test [9], 3.23 log2 enrichment (interaction score); in [18], 5.4 log2 enrichment (interaction score).

Take “GGCUAGAACUAGUGGAUCCCCCGGCGCCCGGCGGCUCGAGCCCGGGUAAGUCUAAAUAGUCUGCAUGCCGCCGGGCGCCAUGCCUGCAGGUCGACUCUAGAAAACAUG”: the binding signal in test [1] was 0.93 log2 enrichment (interaction score).

As for “GGCUAGAACUAGUGGAUCCCCCGGCGCCCGGCGGCUCGAGCCCGGGUAAGUGUAAAUAGUCUGCAUGCCGCCGGGCGCCAUGCCUGCAGGUCGACUCUAGAAAACAUG”, the binding signal was 3.57 log2 enrichment (interaction score) in test [15]; 3.51 log2 enrichment (interaction score) in test [8]; 4.13 log2 enrichment (interaction score) in test [19]; 2.93 log2 enrichment (interaction score) in [12]; 3.75 log2 enrichment (interaction score) in test [20]; 1.37 log2 enrichment (interaction score) in test [9]. The binding signal in test [13] is 4.86 log2 enrichment (interaction score); in test [17], 5.75 log2 enrichment (interaction score); in test [18] it was 5.41 log2 enrichment (interaction score); in test [14], 0.23 log2 enrichment (interaction score).
